Assay outcomes: PubChem BioAssay, National Center for Advancing Translational Sciences (NCATS)
A selection: hits, their analogues and other compounds. The true share with any hit is near 1.5%.
FBPA coupling cs: coupling enzyme interference in Giardia aldolase counter-screen; coupling enzyme system counterscreen, AmpLite Red fluorescence; activity change, negative = inhibition, % at 58.2 µM, hits read low; 290,000 tested, 0.67% active; AID 2472; in the data active = activity change below about -30%
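Fluorescence at 525 nm excitation and 598 nm emission measured inhibition of the coupled detection system without aldolase. Compounds (at 57.5 uM final) were preincubated 10 min at room temperature with coupling enzyme reagent before a 20 min substrate/AmpLite Red step.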
TrxR1 substrate: rat thioredoxin reductase 1 substrate activity; O89049; purified TrxR1 substrate turnover, NADPH consumption readout; AID 588456; Potency, µM (highest dose often 114 µM), for inactives: at the top dose activity change, negative = substrate turnover; 390,000 tested, 0.01% active; also: potency is read from the fitted curve at half-maximal effect; nearly all actives have a fitted effect of over 50% in size
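Rat TrxR1, dispensed at 90 nM, was prereduced with 400 uM NADPH (final) for 5 min at ~22 deg C, then incubated with compound 15 min before 400 uM selenite. A first-read NADPH fluorescence drop versus no-compound background flagged substrates.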
IDH1 R132H inh: inhibitors of human mutant IDH1 R132H; O75874; IDH1-R132H enzyme, NADPH consumption, diaphorase/resazurin fluorescence; Potency, µM (series often up to 76.6 µM), without a hit: at the top dose activity change, negative = inhibition, most hits filed as inhibitors; 390,000 tested, 0.093% active; also: potency is read from the fitted curve at half-maximal effect; nearly all actives have a fitted effect of over 65% in size
Target sequence (O75874 whole entry R132H, stated change not applied): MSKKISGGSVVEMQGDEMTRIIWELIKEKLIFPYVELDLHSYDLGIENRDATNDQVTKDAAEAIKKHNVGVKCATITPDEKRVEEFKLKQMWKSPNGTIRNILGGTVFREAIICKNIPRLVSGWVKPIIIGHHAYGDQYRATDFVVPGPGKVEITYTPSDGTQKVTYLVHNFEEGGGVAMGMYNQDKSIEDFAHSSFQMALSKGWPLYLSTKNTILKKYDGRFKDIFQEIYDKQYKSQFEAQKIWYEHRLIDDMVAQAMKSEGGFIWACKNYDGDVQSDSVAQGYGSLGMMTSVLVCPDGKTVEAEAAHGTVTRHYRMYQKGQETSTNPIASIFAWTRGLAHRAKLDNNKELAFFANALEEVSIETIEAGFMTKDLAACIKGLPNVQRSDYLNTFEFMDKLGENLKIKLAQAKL
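IDH1-R132H (0.5 ug/mL) preincubated 30 min with compound, then NADPH (0.016 mM) and alpha-KG (2 mM) added; 80 min at RT, pH 7.5. Remaining NADPH coupled via diaphorase/resazurin to fluorescence (540/590 nm); concentration-response curves normalized to no-enzyme control.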
Eya2 phos inh: blocks the phosphatase activity of human Eya2 | Potency, µM (highest dose often 76.9 µM), inactives show at the top dose activity, negative = inhibition, usual class: inhibitors | recombinant Eya2, OMFP fluorescence dephosphorylation (OMFP is methylfluorescein phosphate) | O00167 | AID 488837 | 330,000 tested, 0.006% active; also: potency is read from the fitted curve at half-maximal effect
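Eya2 protein (added as 0.2 uM solution) was preincubated with compound for 10 min at ambient temperature in 50 mM HEPES pH 7.5, 50 mM NaCl, 5 uM MgCl2, 0.05% BSA, 1 mM DTT. OMFP (added at 50 uM) then reacted 10 min; fluorescence read at 485/525 nm.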
TrxR1 inh: rat TrxR1 inhibition. O89049. recombinant rTrxR1, NADPH fluorescence consumption, selenite substrate. Potency, µM (titrated, usually from 114 µM), without a hit: at the highest dose activity change, negative = inhibition, actives largely listed as inhibitors. 390,000 tested, 1% active. AID 588453; also: potency is read from the fitted curve at half-maximal effect; nearly all actives have a fitted effect of over 65% in size
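Rat TrxR1 (90 nM in the dispensed reagent) was pre-reduced with 400 uM NADPH for 5 min at room temperature, then incubated with compound for 15 min. After 400 uM selenite was added, NADPH fluorescence (Ex 340/Em 450 nm) was followed for 8 min.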
The depositor's hits bear a star; i = inactive; ? = inconclusive; / = no result shown; ! = a repeat was not active; [ ] = dose if it differs, or a comment. Unless noted, calls follow the shape of the dose curve; as a rule, active = well fitted curve in the direction sought with a large enough effect; inconclusive = small, poorly fitted or top-dose-only effect, or another doubt; inactive = no such curve, though single readings can be large; an effect the other way counts as inactive or inconclusive. % is scaled to controls: 0 for no effect and ±100 for the full control effect.

SMILES	FBPA coupling cs	TrxR1 substrate	IDH1 R132H inh	Eya2 phos inh	TrxR1 inh
COP(=S)(OC)Oc1ccc([N+](=O)[O-])cc1	3.1	/	/	/	/
COc1ccc(-c2cc(=NCCCCCC(=O)O)c3cc(C)ccc3o2)cc1	0.2	i	9.8%	-13.8%	15.8µM*!
CC1=C(O)C(=O)C=C2C1=CC=C1C2(C)CCC2(C)C3CC(C)(C(=O)O)CCC3(C)CCC12C (centres undefined)	/	-13.7%	-27.0%	/	20µM*
O=C1NC(=S)NC(=O)C1=Cc1ccc(OCc2ccccc2)cc1	/	3.3%	-0.4%	/	7.94µM*
CC1CC2CCC(O2)C(C)C(=O)OC(C)CC2CCC(O2)C(C)C(=O)OC(C)CC2CCC(O2)C(C)C(=O)OC(C)CC2CCC(O2)C(C)C(=O)O1 (centres undefined)	0.0	/	/	/	/
Cc1c(O)c(O)cc2c1CC=C1[C@]3(C)CC[C@]4(C)CC[C@@](C)(C(=O)O)CC4[C@]3(C)CC[C@]12C (some centres undefined)	-0.8	/	/	/	/
O=c1[nH]c(=S)n(-c2ccccc2F)c(O)c1C=NCc1ccco1	-0.1	-6.9%	6.2%	2.5%	-10.6%
CC(C)[C@]1(NC(=O)[C@@H]2C=C3c4cccc5[nH]cc(c45)C[C@H]3N(C)C2)O[C@@]2(O)C3CCCN3C(=O)[C@H](Cc3ccccc3)N2C1=O (some centres undefined)	-31.8*	/	/	/	/
O=C1NC(=O)C(=O)C(=O)N1	-59.7*	/	/	/	/
CN(C)c1ccc(C=C2C(=O)NC(=O)NC2=O)cc1[N+](=O)[O-]	1.8	1.2%[57.1 µM]	-0.1%	2.7%	?
CC(=O)O[C@@H]1C[C@@]2(C)C(c3ccoc3)C[C@H]3O[C@]32[C@]2(C)C(=O)C(O)=C3C(C)(C)C(=O)C=C[C@]3(C)C12 (some centres undefined)	1.1	/	/	/	/
O=C1NC(=O)N(c2ccccc2)C(=O)/C1=C\c1ccc([N+](=O)[O-])o1	-5.6	/	/	19.8%	/
Cc1c2ccncc2c(C)c2c1[nH]c1ccccc12	-30.3*!	27.7%[57.1 µM]	6.1%	-5.7%	?
CN1C2CC(OC(=O)[C@H](CO)c3ccccc3)CC1C1OC12 (some centres undefined)	/	9.8%[57.1 µM]	/	3.2%	19.9%[57.1 µM]
O=C1NC(=O)C2(CCCC2)C(=O)N1	/	-4.3%	0.0%	/	1.3%
COc1ccc(-c2cc(=Nc3cccc(C(=O)O)c3)c3cc(C)ccc3o2)cc1	1.8	74.3%[57.1 µM]	-15.6%	1.9%	20.7%[57.1 µM]
COc1ccc(C=C2C(=O)NC(=S)NC2=O)cc1	/	-4.4%	5.9%	/	2.82µM*
Cc1c(F)c(F)c(COC(=O)C2C(/C=C(\Cl)C(F)(F)F)C2(C)C)c(F)c1F (centres undefined)	0.7	/	/	/	/
Cc1cccc(N2C(=O)NC(=O)/C(=C\c3ccc4c(c3)CCCN4Cc3ccccc3)C2=O)c1	5.4	11.5%[57.1 µM]	52.1µM*	-1.3%	?
C[n+]1c(-c2ccccc2)c2cc(N)ccc2c2ccc(N)cc21	-38.6*	-1.3%	14.7%	8.5%	39.9%
Cc1oc(-c2ccc(Cl)cc2)nc1CS(=O)CC(=O)N1CCC2(CC1)OCCO2 (centres undefined)	2.8	24.7%	9.3%	14.6%	50.1µM*
Cc1ccc(-n2c(O)c(C=NCc3ccco3)c(=O)[nH]c2=S)cc1C	-1.8	-2.2%[57.1 µM]	5.1%	12.4%	12.6µM*
CN(C)c1ccc(C=C2C(=O)NC(=S)NC2=O)cc1[N+](=O)[O-]	0.5	4.9%[57.1 µM]	0.5%	0.9%	3.98µM*
C[C@@H]1Cc2c(Cl)cc(C(=O)N[C@H](Cc3ccccc3)C(=O)O)c(O)c2C(=O)O1	9.5	/	/	/	/
O=C1/C(=C/c2ccccc2)C[C@@]2(O)[C@H]3Cc4ccc(O)c5c4[C@@]2(CCN3CC2CC2)C1O5 (some centres undefined)	/	-0.7%	2.4%	-11.3%	35.5µM*
O=C(CCN1CCN(c2ccccc2)CC1)c1ccc(Br)cc1	1.3	3.5%	12.2%	3.9%	3.98µM*
c1ccc(N2CCN(c3ccccc3)CC2)cc1	/	0.9%	/	/	11.5%
CCCCC/C=C\C/C=C\C/C=C\C/C=C\CCCC(=O)N[C@H](C)CO	-2.0	/	/	/	/
